Assay outcomes deposited in PubChem by Broad Institute.
EWS-Fli block: blocks EWS/Fli oncoprotein-driven transcription | A673 NR0B1-luciferase reporter, viability-normalised | inhibition, % at 12.6 µM | 350,000 tested, 0.67% active | AID 651661;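 active = mean inhibition of at least 50% after viability correction, with every replicate also passing that limit; inconclusive = mean reaches 50% but only one of two replicates passes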;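 also: firefly luciferase signal divided by Alamar Blue viability fluorescence both relative to DMSO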
MITF TRPM1 inh: reduces MITF-dependent TRPM1 promoter luciferase signal; SK-MEL-5 TRPM1 promoter luciferase, 24 h; inhibition, % at 12.5 µM; 330,000 tested, 0.83% active;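 active = mean inhibition across replicates of 60% or more, whatever share of single replicates reaches that level; inconclusive = some that reach 60%, reason not given; inactive = mean inhibition across replicates below 60%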
Wnt bcat act: activators of Wnt/beta-catenin signaling; AID 743398; Wnt/beta-catenin reporter cell assay, activator, plate reader; 300,000 tested, 1.2% active; activation, % at 9.35 µM; in the data active = activation above about 30%, passing the limit was not always enough; inconclusive = no clear call, values can overlap the other calls;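 also: 0% = neutral control wells and 100% = positive control wells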
esBAF inh: SWI/SNF esBAF complex inhibition. mouse ES cells, Bmi1-luciferase knock-in reporter, 24 h; 100% = twice the neutral-well signal. reporter increase, % at 12.5 µM. 350,000 tested, 2% active; in the data active = activation above about 40%; inconclusive = no clear call, values can overlap the other calls;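 also: 0% = median of the plate's neutral control wells and 100% = double that signal; a rise in the Bmi1 reporter signal indicates esBAF inhibition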
PAX8 inh HTS: inhibitors of PAX8 transcriptional activity in RMG-I cells. RMG-I TPO-luciferase reporter, SteadyGlo, 24 h. inhibition, % at 12.6 µM. 360,000 tested, 1.2% active;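 active = mean replicate inhibition at least 60% with every replicate also reaching 60%; inconclusive = only one of the two criteria is met; inactive = mean below 60% and not all replicates reaching 60%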;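 also: luciferase light reporting Pax8 driven TPO promoter activity; plate controls were median of neutral control wells for no effect and mitoxantrone controls for full effect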
MITF TRPM1 HTS: MITF TRPM1 promoter activation in melanoma cells; 300,000 tested, 0.75% active; SK-MEL-5 TRPM1-promoter luciferase, 24 h; % of positive control, neutral wells = 0; activation, % at 12.5 µM; AID 588334;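 active = mean activation of at least 80% with every replicate also reaching 80%; inconclusive = mean reaches 80% but some replicate falls short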;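 also: 0% = neutral control wells and 100% = parthenolide positive control wells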
* = called active by the depositor. This is a sample that favours compounds with a hit; in the whole collection about 4% have one here.

`CC1CCN(c2ccc(NC(=O)c3ccc([N+](=O)[O-])o3)cc2)CC1` gave EWS-Fli block 12.9, MITF TRPM1 inh 81.4*, Wnt bcat act -20.0, PAX8 inh HTS 36.0 and MITF TRPM1 HTS -80.5.
CN1CCN(/N=C/c2ccc(N(C)c3ccccc3)cc2)CC1 was read as EWS-Fli block -4.3, MITF TRPM1 inh 0.5, Wnt bcat act -1.3, esBAF inh -3.7, PAX8 inh HTS -8.4 and MITF TRPM1 HTS -1.4.
Screening COc1ccc(NC(=O)N(C)C[C@@H]2OCCCC[C@H](C)Oc3ccc(NC(=O)Nc4c(C)noc4C)cc3C(=O)N([C@@H](C)CO)C[C@@H]2C)cc1 returned EWS-Fli block 4.6, esBAF inh -1.5 and PAX8 inh HTS 8.7.
C[C@H](CO)N1C[C@H](C)[C@@H](CN(C)Cc2ccc(Cl)c(Cl)c2)Oc2ccc(NC(=O)CCCCCC(=O)Nc3ccccc3N)cc2CC1=O was read as EWS-Fli block inconclusive and PAX8 inh HTS 29.3.
Brc1ccccc1-n1nnc(-c2nccs2)n1 was read as EWS-Fli block -61.8, MITF TRPM1 inh -82.4, Wnt bcat act 45.1*, esBAF inh inconclusive, PAX8 inh HTS -171.6 and MITF TRPM1 HTS 90.8*.
Screening CC1CCN(Cc2c(C(=O)N/N=C/c3cc(Br)ccc3O)nnn2-c2nonc2N)CC1 returned EWS-Fli block 29.4, MITF TRPM1 inh 64.7*, Wnt bcat act -4.2, esBAF inh -69.8, PAX8 inh HTS inconclusive and MITF TRPM1 HTS -62.5.
CC(=O)Nc1ccc(NC2=C/C(=N/S(=O)(=O)c3cccs3)c3ccccc3C2=O)cc1 was read as EWS-Fli block 18.0, MITF TRPM1 inh 102.0*, Wnt bcat act -12.6, PAX8 inh HTS 83.3* and MITF TRPM1 HTS -101.8.
Screening CCN(CC(=O)Nc1ccc(NC(C)=O)cc1)C(=O)C1(c2ccc(Cl)cc2)CCC1 returned EWS-Fli block 1.2, Wnt bcat act -0.7, esBAF inh 13.6 and PAX8 inh HTS 78.5*.
Screening C[C@H]1CN([C@@H](C)CO)C(=O)Cc2cc(NC(=O)Cn3cnnn3)ccc2O[C@H]1CN(C)Cc1ccccc1 returned EWS-Fli block -4.0, esBAF inh -1.4 and PAX8 inh HTS -11.3.
For O=C(c1cc(-c2ccc(Cl)cc2)on1)N1CCOCC1 the results were MITF TRPM1 inh -42.0, esBAF inh -35.1 and MITF TRPM1 HTS 33.0.
`FC(F)Sc1ccc(NC(=S)NC2CCCCC2)cc1` gave MITF TRPM1 inh -65.9, esBAF inh 50.5* and MITF TRPM1 HTS 69.2.
Screening C/C=C/c1cnc2c(c1)C(=O)N([C@H](C)CO)C[C@H](C)[C@H](CN(C)C(=O)C1CCC1)O2 returned EWS-Fli block 3.3.
Screening COc1ccc(NC(=O)N(C)C[C@@H]2OCCCC[C@@H](C)Oc3ccc(NS(C)(=O)=O)cc3C(=O)N([C@H](C)CO)C[C@H]2C)cc1 returned EWS-Fli block -5.6, esBAF inh 5.7 and PAX8 inh HTS -5.3.
For CCC(=O)N1CCN(c2ccccc2NC(=O)c2ccc([N+](=O)[O-])o2)CC1 the results were EWS-Fli block 11.7, MITF TRPM1 inh 41.6, Wnt bcat act 0.7, esBAF inh 1.2, PAX8 inh HTS 32.7 and MITF TRPM1 HTS -43.1.
Screening COc1ccccc1S(=O)(=O)N[C@H]1CC[C@H](CCNC(=O)C2CCC2)O[C@H]1CO returned EWS-Fli block -6.5, esBAF inh 0.8 and PAX8 inh HTS -12.1.
For CC(C)C#Cc1ccc([C@@H]2[C@@H](CO)N(C(=O)CN(C)C)[C@H]2C#N)cc1 the results were EWS-Fli block 2.3, esBAF inh 4.0 and PAX8 inh HTS -12.6.
CC(/C=C/c1ccccc1)=N\NC(=S)NC(C)C was read as EWS-Fli block 12.0, MITF TRPM1 inh -28.9, Wnt bcat act 3.2, esBAF inh 16.8, PAX8 inh HTS -11.5 and MITF TRPM1 HTS 33.4.
`COc1ccc(NC(=O)C(=O)NCCC2CCCCN2S(=O)(=O)c2ccccc2)cc1` (stereo not drawn) gave EWS-Fli block 52.1*, MITF TRPM1 inh 30.3, Wnt bcat act -12.4, esBAF inh -14.6, PAX8 inh HTS 41.2 and MITF TRPM1 HTS -29.7.
CN(C)C(=O)[C@]1(Cc2ccccc2CN=[N+]=[N-])N=C(c2ccc(OCCCO)cc2)O[C@@H]1c1ccccc1 was read as EWS-Fli block 17.1 and PAX8 inh HTS -0.1.
Screening CNC(=O)c1ccc(S(=O)(=O)c2ccc(Cl)cc2)c(NC(C)=O)c1 returned EWS-Fli block 3.6, MITF TRPM1 inh 2.9, Wnt bcat act 0.5, esBAF inh -5.6, PAX8 inh HTS 19.5 and MITF TRPM1 HTS -1.7.
`O=C(Cn1cnc2ccccc2c1=O)c1ccccc1` gave MITF TRPM1 inh -20.8 and esBAF inh 29.3.
For Oc1[nH]c2ccccc2c1N=Nc1ccccc1F the results were EWS-Fli block -35.2, MITF TRPM1 inh -39.1, Wnt bcat act 17.7, esBAF inh 86.2*, PAX8 inh HTS -51.0 and MITF TRPM1 HTS 37.4.
Screening Cn1ccsc1=NC(=O)c1ccc(Cl)c([N+](=O)[O-])c1 returned EWS-Fli block -43.8, MITF TRPM1 inh -59.5, Wnt bcat act 11.3, esBAF inh 83.1*, PAX8 inh HTS -44.7 and MITF TRPM1 HTS 56.2.
`CCCC(O)C#Cc1cnc2c(c1)C(=O)N([C@H](C)CO)C[C@H](C)[C@H](CN(C)Cc1cccc(C)c1)O2` (stereo partly drawn) gave EWS-Fli block 1.6 and esBAF inh 0.8.
`COc1ccc(NC(=O)C2CCCO2)cc1` (stereo not drawn) gave MITF TRPM1 inh -7.2, Wnt bcat act 1.4, esBAF inh 2.5 and PAX8 inh HTS -12.1.
O=C(N[C@@H]1CC[C@@H](CCNS(=O)(=O)Cc2ccccc2)O[C@H]1CO)c1cnccn1 was read as EWS-Fli block 0.9, esBAF inh 2.7 and PAX8 inh HTS 11.9.
`Cc1ccsc1C(=O)OCC(=O)NC1CCCC1` gave EWS-Fli block -78.4, MITF TRPM1 inh -62.3, Wnt bcat act 29.6, esBAF inh inconclusive, PAX8 inh HTS -153.9 and MITF TRPM1 HTS 65.4.
Screening O=C(Nc1cccc2ccccc12)c1ccc([N+](=O)[O-])o1 returned EWS-Fli block 34.3, MITF TRPM1 inh 53.8, Wnt bcat act -2.7, esBAF inh -71.4 and PAX8 inh HTS 69.3*.
Screening Cc1ccccc1S(=O)(=O)N1CC(=O)N2[C@H](C1)[C@@H](c1ccc(C#CC3CC3)cc1)[C@@H]2CO returned EWS-Fli block 11.5 and PAX8 inh HTS 19.7.
C[C@@H]1CN([C@@H](C)CO)C(=O)Cc2cc(NS(=O)(=O)c3cccs3)ccc2O[C@H]1CN(C)Cc1ccc(C(F)(F)F)cc1 was read as EWS-Fli block 32.9, esBAF inh -3.0 and PAX8 inh HTS 91.4*.
Screening Cc1ccc2sc(N(CCCN(C)C)C(=O)CCS(=O)(=O)c3ccccc3)nc2c1C returned MITF TRPM1 inh 33.2, Wnt bcat act -9.4, esBAF inh -24.2, PAX8 inh HTS 80.9* and MITF TRPM1 HTS -29.3.
For Cc1nc(-c2ccc(C(=O)Nc3ccc(F)cc3)cc2)cs1 the results were EWS-Fli block -44.5, MITF TRPM1 inh -12.2, Wnt bcat act 43.3*, esBAF inh -16.2, PAX8 inh HTS -52.2 and MITF TRPM1 HTS 10.4.
